# Screens deposited in PubChem BioAssay by National Center for Advancing Translational Sciences (NCATS).
# POLB inh: inhibitors of human DNA polymerase beta | P06746 | Pol beta primer extension/strand displacement, fluorescence kinetic | Potency, µM (doses to about 114 µM), for the others: at the top dose activity change, negative = inhibition, usual class: inhibitors | 340,000 compounds, 1.3% hits | AID 485314; also: potency is read from the fitted curve at half-maximal effect; % is scaled to controls: 0 for no effect and ±100 for the full control effect
#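 Enzyme-only controls used 10 nM Pol beta; buffer lacking enzyme served as negative control. Compound preincubated 15 min, then 50 nM substrate added; 0 and 10 min reads at room temperature.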
# PI5P4K alpha inh: PI5P4K alpha (human) kinase inhibition; max response, %; P48426; AID 652105; 330,000 compounds, 1.2% hits; PI5P4Kalpha enzyme, ADP-Glo luminescence, 60 min; stronger effect = lower value; active = max response of -50% or lower; inconclusive = between -30% and -50%; inactive = -30% or higher; also: value at the top dose of about 77 µM; % is scaled to controls: 0 for no effect and ±100 for the full control effect
#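 ADP-Glo luminescence end-point after a 60 min room-temperature kinase reaction. PI5P4Kalpha and substrate in HEPES pH 7.4 buffer with EGTA, 0.1% CHAPS and 5% DMSO; ATP at 5 microM final.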
# Pol kappa inh-1: DNA polymerase kappa (human) inhibition; Q9UBT6; purified Pol kappa, fluorescent DNA synthesis assay, 10 min; Potency, µM (highest dose often 107 µM), for the others: at the highest dose activity, negative = inhibition, actives largely listed as inhibitors; AID 588579; 400,000 compounds, 0.53% hits; also: potency is read from the fitted curve at half-maximal effect; % is scaled to controls: 0 for no effect and ±100 for the full control effect
#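 Fluorescent qHTS in 1536-well format: enzyme (10 nM) and compound sat 15 min at room temperature before 50 nM substrate (final) was added. Signal taken at 0 and 10 min; no-enzyme buffer wells were negative controls.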
# Pol iota inh: blocks human DNA polymerase iota activity | Potency, µM (highest dose often 115 µM), for the others: top-dose activity, negative = inhibition, hits mostly inhibitors | Pol iota fluorescent replication assay, 10 min | 390,000 compounds, 1% hits | Q9UNA4; also: potency is read from the fitted curve at half-maximal effect
# Target sequence (Q9UNA4 whole entry, looked up): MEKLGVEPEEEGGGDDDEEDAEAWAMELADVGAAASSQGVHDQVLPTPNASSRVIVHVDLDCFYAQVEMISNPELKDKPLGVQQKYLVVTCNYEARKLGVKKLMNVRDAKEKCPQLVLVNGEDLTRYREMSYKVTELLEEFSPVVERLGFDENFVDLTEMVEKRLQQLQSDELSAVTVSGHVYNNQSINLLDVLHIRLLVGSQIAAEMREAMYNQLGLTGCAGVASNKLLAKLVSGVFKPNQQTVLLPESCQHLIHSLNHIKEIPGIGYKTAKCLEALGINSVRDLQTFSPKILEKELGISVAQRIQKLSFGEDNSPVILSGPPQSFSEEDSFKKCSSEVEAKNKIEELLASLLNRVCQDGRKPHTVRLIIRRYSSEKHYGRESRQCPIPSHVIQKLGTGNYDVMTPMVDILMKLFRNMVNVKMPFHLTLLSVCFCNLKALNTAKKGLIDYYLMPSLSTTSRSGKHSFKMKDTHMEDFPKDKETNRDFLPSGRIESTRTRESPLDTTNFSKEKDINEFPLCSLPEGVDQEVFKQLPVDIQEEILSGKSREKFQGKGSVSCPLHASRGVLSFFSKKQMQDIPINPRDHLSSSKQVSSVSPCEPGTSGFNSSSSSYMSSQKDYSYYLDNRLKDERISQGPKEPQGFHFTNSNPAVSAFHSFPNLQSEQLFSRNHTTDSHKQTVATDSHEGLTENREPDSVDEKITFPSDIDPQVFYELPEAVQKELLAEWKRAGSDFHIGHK
#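 Pol iota at 10 nM preincubated 15 min with compounds at room temperature; reaction started with fluorescent substrate, 50 nM final. Fluorescence read kinetically at 0 and 10 min; buffer-only wells as negative control.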
# FEN1 inhibitor: human FEN1 inhibition; Potency, µM (top dose mostly 114 µM), for inactives: at the top dose activity change, negative = inhibition, hits mostly inhibitors; AID 588795; Recombinant FEN1 flap cleavage, fluorescence, 15 min; 390,000 compounds, 0.35% hits; also: potency is read from the fitted curve at half-maximal effect; % is scaled to controls: 0 for no effect and ±100 for the full control effect; nearly all actives have a fitted effect of over 65% in size
#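 Nuclease activity of 10 nM FEN1 was measured after 15 min of room-temperature exposure to titrated compounds, by adding 50 nM flap substrate and reading plates at 0 and 15 min.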
# Pol eta inh-1: inhibitors of human DNA polymerase eta; 390,000 compounds, 1.2% hits; recombinant Pol eta, fluorescent DNA replication assay; Potency, µM (series often up to 114 µM), inactives show at the top dose activity change, negative = inhibition, usual class: inhibitors; Q9Y253; also: potency is read from the fitted curve at half-maximal effect; % is scaled to controls: 0 for no effect and ±100 for the full control effect
#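 Pol eta at 10 nM preincubated with compounds 15 min at room temperature; reaction started with fluorescent substrate (50 nM final) and read kinetically at 0 and 10 min.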
# GALK confirm: galactokinase (human) inhibition, confirmation; Potency, µM (series often up to 115 µM), for the others: top-dose activity, negative = inhibition, actives largely listed as inhibitors; shares compounds with Pol eta inh-1; AID 2015; 150 compounds, 70% hits; purified GALK, Kinase-Glo ATP depletion luminescence
# GALK redox cs: generates H2O2 by redox cycling, flagging GALK artifacts. Potency, µM (titrated, usually from 115 µM), for inactives: at the highest dose activity change, negative = H2O2 signal, actives largely listed as inhibitors. Phenol red-HRP H2O2 redox cycling, absorbance 600 nm. shares compounds with Pol eta inh-1. 150 compounds, 40% hits
# HEK293 tox: reduces HEK-293 cell viability in GALK counter-screen | AID 2547 | Potency, µM (highest dose often 46.1 µM), inactives show at the top dose activity change, negative = cytotoxicity, usual class: inhibitors | shares compounds with Pol eta inh-1 | 170 compounds, 10% hits | HEK-293 viability, ATP luminescence (CellTiter-Glo), 24/48 h; also: potency is read from the fitted curve at half-maximal effect; % is scaled to controls: 0 for no effect and ±100 for the full control effect
# Pol kappa inh-2: confirmation of human DNA polymerase kappa inhibitors; shares compounds with Pol eta inh-1; purified Pol-kappa, fluorescent strand-displacement substrate; Potency, µM, usual class: inhibitors; 920 compounds, 76% hits; AID 720501; also: potency is read from the fitted curve at half-maximal effect
# Pol eta inh-2: Pol eta (human) inhibition, cherry-pick confirmation | shares compounds with Pol eta inh-1 | Pol eta primer extension, TAMRA/BHQ fluorescence, 10 min | Potency, µM, usual class: inhibitors | 2,600 compounds, 64% hits; also: potency is read from the fitted curve at half-maximal effect
# Starred values were filed as active, the others as inactive; ? = inconclusive; nt = no result shown; ! = a repeat was not active; [ ] = dose if it differs, or a comment. An excerpt weighted towards active compounds, which were near 2.8% of everything screened. Unless noted, calls follow the shape of the dose curve; as a rule, active = well fitted curve in the direction sought with a large enough effect; inconclusive = small, poorly fitted or top-dose-only effect, or another doubt; inactive = no such curve, though single readings can be large; an effect the other way counts as inactive or inconclusive.
SMILES,POLB inh,PI5P4K alpha inh,Pol kappa inh-1,Pol iota inh,FEN1 inhibitor,Pol eta inh-1,Pol eta inh-2,others
N#Cc1ccc2[nH]c(CO)c(-c3ccccc3)c2c1,7.5%,-1.0,-13.4%,-5.7%,-19.2%,-9.9%,nt,
Cc1ccc(-c2nc3ncccc3o2)cc1NC(=O)COc1ccc(C(C)C)cc1,?,nt,-6.1%,5.6%,12.9%,-19.5%,nt,
C#CCNC(=O)C1=C[C@@H](c2ccccc2)C[C@@H](OCCCCO)O1,nt,1.5,9.3%,2.0%,4.1%,-2.7%,nt,
O=C1C(C2=C(O)c3ccccc3C2=O)=Nc2ccccc21,8.6%,nt,-21.6%,26.6%,-21.2%,31.6µM*,nt,GALK confirm=23.7µM*;GALK redox cs=14.9µM*;HEK293 tox=9.5%
CCOC(=O)c1ccccc1NC(=O)c1cccc([N+](=O)[O-])c1,31.0%,-28.1,4.1%,-3.5%,-1.7%,-12.6%,nt,
Cc1cccc(Cn2c(C)c(C)c3cc(C(=O)NCc4ccco4)ccc32)c1,?,nt,-15.3%,-10.3%,8.1%,79.4µM*,?,
O=C(O)Cc1ccc(NC(=O)c2ccc(NC(=O)c3ccco3)cc2)cc1,?,nt,?,44.7µM*,6.2%,25.1µM*,42.6*,
COc1ccc(N=C2S/C(=C\c3ccc(OC(C)C(=O)O)c(OC)c3)C(=O)N2CCc2c[nH]c3ccccc23)cc1 (stereo unspecified),35.5µM*,-53.7*,?,?,?,31.6µM*,nt,GALK confirm=42.1µM*;GALK redox cs=-4.8%;HEK293 tox=10.4%
Cc1ccnc(NC(=O)c2sc3ccccc3c2Cl)c1,5.5%,-8.5,-3.8%,3.0%,3.2%,-13.9%,nt,
O=C(Cn1cc(C(=O)c2cccs2)c2ccccc21)Nc1ccc(Br)cc1,-10.5%,nt,-7.1%,12.3%,0.3%,3.7%,nt,
COc1cccc2cc(C(=O)C3=C(O)C(=O)N(CCN4CCOCC4)C3c3cccc(Cl)c3)oc12 (stereo unspecified),2.5%,-8.3,-14.1%,-20.8%,-3.3%,28.2µM*,16.9*,
CC1CCC/C=C/C(=O)c2c(O)cc(O)cc2CC(=O)O1 (stereo unspecified),-15.2%,2.1,79.4µM*,17.8µM*,-0.5%,35.5µM*,75.7*,
CC(C)c1ccc(OCc2ccc(C(=O)O)o2)cc1,10µM*,-11.2,-15.3%,?,-6.6%,22.4µM*,?,Pol kappa inh-2=42.3*
C/C(=N\NC(=O)c1cc(O)ccc1O)c1cccc(NC(=O)c2cccc(Cl)c2)c1,?,?,79.4µM*,?,?,?,?,
O=C(N/N=C/c1cccnc1)c1ccccc1OCc1ccc(Cl)cc1,2.5%,nt,nt,nt,nt,nt,nt,
Cc1cc(C)c(NC(=O)CSc2nc3ccccc3nc2N2CCCCC2)c(C)c1,5.6%,nt,-7.3%,-6.7%,?,-15.1%,nt,
O=C(COC(=O)CCc1nc2ccccc2c(=O)[nH]1)Nc1ccccc1,nt,-4.2,-12.7%,-12.7%,-7.2%,-6.3%,nt,
Cc1ccc(CNC(=O)COc2ccc(C)nc2[N+](=O)[O-])cc1,7.7%,-0.3,-6.6%,12.4%,3.1%,-18.5%,nt,
COC(=O)CSC1=C(C#N)C(c2ccc(C)o2)CC(=O)N1 (stereo unspecified),2.2%,1.8,-4.6%,-9.8%,-13.1%,-2.1%,nt,
O=c1c(O)cc(C2Oc3cc(O)cc(O)c3CC2O)cc2c(C3Oc4cc(O)cc(O)c4CC3O)cc(O)c(O)c12 (stereo unspecified),nt,nt,0.708µM*,nt,nt,nt,nt,GALK confirm=5.3µM*;GALK redox cs=5.3µM*;HEK293 tox=-2.4%
Cc1cccc(-n2c3nc(=O)[nH]c(=O)c-3cc3cc([N+](=O)[O-])ccc32)c1,29.2%,11.3,-11.2%,?,?,20µM*,47.8*,
CCOc1ccc(NC(=O)Cn2cc(S(=O)(=O)N3CCN(c4ccccc4F)CC3)c3ccccc3c2=O)cc1,-3.3%,nt,-19.1%,22.8%,-10.3%,-21.2%,nt,
COCC(=O)NCCc1ccc(S(N)(=O)=O)cc1,-4.6%,nt,-6.4%,-7.8%,-4.8%,-8.1%,nt,
COc1cc(/C=N/n2c(-c3ccccc3)n[nH]c2=S)ccc1O,1.0%,-6.2,5.0%,42.1%,3.7%,-12.5%,nt,
Cc1cc(NC(=O)CN2CCc3ccccc3C2)nc2c1c(=O)oc1ccccc12,-0.5%,-5.4,-21.3%,50.4%,-22.9%,-1.5%,nt,
CC(=O)Nc1ccc(C(=O)CN2CCN(c3ccccc3)CC2)cc1,-14.4%,-2.1,-3.9%,36.9%,-9.5%,-3.8%,nt,
COc1cc(C=C2C(=O)c3ccccc3C2=O)cc(OC)c1,14.2%,-3.1,1.3%,98.5%,-14.0%,-5.0%,nt,
COc1cc(/C=C(\C#N)c2nc3ccc(C)cc3[nH]2)ccc1OC(C)C,-25.0%,nt,-17.6%,1.0%,10.3%,-5.2%,nt,
COC(=O)c1ccc(C)c(NC(=O)CSc2sc3c(O)cc(=O)[nH]c3c2C#N)c1,35.5µM*,-63.9*,22.4µM*,12.6µM*,?,10µM*,?,Pol kappa inh-2=?
